Assay outcomes as filed in PubChem.
Hits are enriched below; roughly 0.41% of the tested compounds scored in any of these assays.
GLA spleen mod – qHTS Assay for Inhibitors and Activators of Human alpha-Galactosidase From Spleen Homogenate. human spleen homogenate, 4MU-alpha-Gal fluorescence, 40 min. Potency, µM (doses to about 80 µM), most hits filed as inhibitors. actives 0.008% (n = 240,000). AID 2107, 2009
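Human spleen homogenate (1 ug) as enzyme source, 4-methylumbelliferyl-alpha-D-galactopyranoside 1 mM final, citrate/phosphate pH 5.0 with 0.01% Tween-20. Compounds 40 min at 37C, NaOH/glycine stop; fluorescence Ex 365/Em 440, Hill-fit AC50.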
aGlu spleen mod – qHTS Assay for Inhibitors and Activators of Human alpha-Glucosidase From Spleen Homogenate; human spleen homogenate, 4-MU-alpha-glucoside fluorescence; actives 0.006% (n = 240,000); Potency, µM (titrated, usually from 79.9 µM), hits mostly inhibitors
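AC50 values come from Hill-equation fits of concentration-response data, normalized to no-enzyme and full-activity controls. Enzyme source: 1 ug human spleen homogenate; 1 mM fluorogenic 4-MU glucoside, pH 5.0 citrate buffer, 37 C, 40 min.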
GAA glycogen mod – qHTS Assay for Inhibitors and Activators of Human alpha-Glucosidase Cleavage of Glycogen; Lysosomal alpha-glucosidase (Homo sapiens), P10253; actives 0.38% (n = 300,000); recombinant GAA, glycogen substrate, Amplex Red glucose oxidase fluorescence; Potency, µM (series often up to 76.4 µM), actives largely listed as inhibitors;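 also: the screen sought inhibitors and activators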
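Recombinant human alpha-glucosidase (4 nM final) hydrolysed bovine liver glycogen (30 ug) for 40 min at 37 C in pH 5.0 citrate/phosphate with 0.01% Tween-20. Released glucose detected by glucose oxidase/Amplex Red, Ex 573/Em 610 nm. Compounds up to 77 uM; AC50 from Hill fits.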
N370S GC – qHTS Assay for Inhibitors and Activators of N370S glucocerebrosidase as a Potential Chaperone Treatment of Gaucher Disease; Lysosomal acid glucosylceramidase (Homo sapiens), P04062; N370S GC spleen homogenate, 4MU-glucoside fluorescence; Potency, µM (series often up to 59.4 µM), most hits filed as inhibitors; actives 0.092% (n = 330,000)
GLA inh pH 4.5 – qHTS Assay for Inhibitors of Human alpha-Galactosidase at pH 4.5; Alpha-galactosidase A (Homo sapiens), P06280; purified enzyme, 4-MU-alpha-Gal fluorescence, pH 4.5; activity change, negative = inhibition, % at 105 µM; 230,000 tested, under 10 active
Target sequence (P06280 whole entry, looked up): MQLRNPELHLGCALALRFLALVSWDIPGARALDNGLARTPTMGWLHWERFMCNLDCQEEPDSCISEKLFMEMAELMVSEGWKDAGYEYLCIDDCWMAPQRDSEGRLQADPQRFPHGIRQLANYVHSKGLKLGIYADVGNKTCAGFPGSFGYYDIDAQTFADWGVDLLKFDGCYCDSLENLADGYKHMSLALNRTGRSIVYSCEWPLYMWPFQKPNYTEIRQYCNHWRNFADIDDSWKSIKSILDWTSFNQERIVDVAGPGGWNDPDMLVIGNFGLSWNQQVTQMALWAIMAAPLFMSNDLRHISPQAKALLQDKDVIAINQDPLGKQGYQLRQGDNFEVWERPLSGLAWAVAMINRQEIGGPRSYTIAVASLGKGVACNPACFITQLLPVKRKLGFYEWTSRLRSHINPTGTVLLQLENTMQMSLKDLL
GAA inh – qHTS Assay for Inhibitors of Human alpha-Glucosidase as a Potential Chaperone Treatment of Pompe Disease; actives 0.005% (n = 200,000); Lysosomal alpha-glucosidase (Homo sapiens), P10253; Potency, µM (doses to about 76.9 µM), hits mostly inhibitors; AID 1466, 2008; purified human GAA, 4-MU-alpha-glucoside fluorescence
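Human enzyme at 4 nM with 400 uM 4-methylumbelliferyl-alpha-D-pyranoside, citrate/phosphate buffer pH 5.0, 0.005% Tween-20, 20 min at room temperature. Compounds up to 77 uM. 4-MU fluorescence (Ex 365/Em 440) read after NaOH/glycine stop; AC50 from Hill fit.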
Hits are given with their value; [ ] = remark or other dose. Calls follow the shape of the dose curve; as a rule, active = well fitted curve in the direction sought with a large enough effect; inconclusive = small, poorly fitted or top-dose-only effect, or another doubt; inactive = no such curve, though single readings can be large; an effect the other way counts as inactive or inconclusive.

Screening S=C(Nc1ccc(Oc2ccccc2)cc1)N(CCCN1CCOCC1)Cc1ccccn1 returned GLA spleen mod inactive, aGlu spleen mod inactive, GAA glycogen mod inactive, N370S GC 10µM, GLA inh pH 4.5 inactive and GAA inh inactive.
For CC1(C)CN(c2ccccc2)N(C(=O)c2ccc(F)cc2)C1=O the results were GLA spleen mod inactive, aGlu spleen mod inactive, GAA glycogen mod inactive, N370S GC inactive, GLA inh pH 4.5 inactive and GAA inh inactive.
Nc1[nH]ncc1C(=O)Nc1cccc(C(F)(F)F)c1 was read as GLA spleen mod inactive, aGlu spleen mod inactive, GAA glycogen mod 11µM, N370S GC inactive, GLA inh pH 4.5 inactive and GAA inh inconclusive.
Screening Cc1ccnc(Nc2nc(-c3ccc(O)c(O)c3)cs2)c1 returned GAA glycogen mod 6.3µM and N370S GC inactive.
`CNc1c(N)c(=O)oc2ccccc12` gave GLA spleen mod inactive, aGlu spleen mod inactive, GAA glycogen mod inactive, N370S GC inactive, GLA inh pH 4.5 inactive and GAA inh inactive.
Oc1ccc(/C=N/Nc2ccnc3cc(Cl)ccc23)cc1O was read as GLA spleen mod inactive, aGlu spleen mod inactive, GAA glycogen mod 45µM, N370S GC inactive and GLA inh pH 4.5 inactive.
CCn1cc(C(=O)NCCc2ccccc2)c(=O)c2cc(S(=O)(=O)N(C)C)ccc21 was read as GAA glycogen mod inactive and N370S GC inactive.
`O=C1CC(Nc2ccc(N3CCOCC3)cc2)C(=O)N1c1ccccc1F` (stereo unspecified) gave GLA spleen mod inactive, aGlu spleen mod inactive, GAA glycogen mod 25µM, N370S GC inactive, GLA inh pH 4.5 inactive and GAA inh inactive.
For Cc1ccc(NC(=O)NCc2cccnc2)cc1 the results were N370S GC inactive.
For C/C(=N\N1CCN(C2c3ccccc3-c3ccccc32)CC1)c1cccnc1 the results were GLA spleen mod inactive, aGlu spleen mod inactive, GAA glycogen mod 32µM, N370S GC inactive, GLA inh pH 4.5 inactive and GAA inh inactive.
CC(=O)NCCc1ccc(O)c(O)c1 was read as GLA spleen mod inactive, aGlu spleen mod inactive, N370S GC inactive and GLA inh pH 4.5 inactive.
Screening CC1CCCC(C)N1C(=O)CSc1nnc(COc2cccc3cccnc23)o1 (stereo unspecified) returned GLA spleen mod inactive, aGlu spleen mod inactive, GAA glycogen mod inactive, N370S GC inactive, GLA inh pH 4.5 inactive and GAA inh inactive.
Screening NCCc1ccc(O)c(O)c1 returned GLA spleen mod inactive, aGlu spleen mod inactive, GAA glycogen mod 2µM, N370S GC inactive, GLA inh pH 4.5 inactive and GAA inh inactive[15.4 µM].
`CC(C)(C)C(=O)Nc1sc(-c2ccccc2)cc1C(=O)O` gave GLA spleen mod inactive, aGlu spleen mod inactive, GAA glycogen mod inactive, N370S GC inactive and GLA inh pH 4.5 inactive.
CCOc1ccc(N(CC(=O)Nc2ccc(F)cc2F)S(=O)(=O)c2c(C)[nH]c(=O)[nH]c2=O)cc1 was read as GAA glycogen mod inactive.
Screening CCCC/C(C)=N/NC(=O)c1cn(-c2ccccc2)nc1-c1ccccc1 returned GLA spleen mod inactive, aGlu spleen mod inactive, GAA glycogen mod inactive, N370S GC inactive, GLA inh pH 4.5 inactive and GAA inh inactive.
Screening O=C1CC(N2CCN(c3ccc(O)cc3)CC2)C(=O)N1Cc1cccs1 (stereo unspecified) returned GLA spleen mod inactive, aGlu spleen mod inactive, GAA glycogen mod 6.3µM, N370S GC inactive, GLA inh pH 4.5 inactive and GAA inh inactive.
For Cc1cccc(Cn2c(C)c(C)c3cc(C(=O)NCCN4CCOCC4)ccc32)c1 the results were GAA glycogen mod inactive and N370S GC inconclusive.
Nc1ncc(-c2ccccc2)c(-c2ccc(O)cc2O)n1 was read as GAA glycogen mod inactive and N370S GC 14µM.
For O=C(O)c1ccc(-c2nc(-c3ccc(Cl)c(Cl)c3)cs2)cc1 the results were GLA spleen mod inactive, aGlu spleen mod inactive, GAA glycogen mod inactive, N370S GC inactive, GLA inh pH 4.5 inactive and GAA inh inactive.
Cc1cccc(N/C=C/C(=C(C#N)C#N)N(C)C)c1 was read as GLA spleen mod inactive, aGlu spleen mod inactive, GAA glycogen mod inactive, N370S GC inactive, GLA inh pH 4.5 inactive and GAA inh inactive.
C(=N\N1CCN(C2c3ccccc3-c3ccccc32)CC1)/c1cccnc1 was read as GLA spleen mod inactive, aGlu spleen mod inactive, GAA glycogen mod inactive, GLA inh pH 4.5 inactive and GAA inh inactive.
`COc1ccc(Cl)cc1S(=O)(=O)N1CCCC(C(=O)NCCc2ccccc2)C1` (stereo unspecified) gave GAA glycogen mod inactive and N370S GC inactive.
CNc1nc(NCc2ccccc2)c2ccccc2n1 was read as GAA glycogen mod inactive and N370S GC inactive.
`CCc1ccc(NC2CC(=O)N(CCc3ccc(OC)c(OC)c3)C2=O)cc1` (stereo unspecified) gave GLA spleen mod inactive, aGlu spleen mod inactive, GAA glycogen mod inactive, N370S GC inactive, GLA inh pH 4.5 inactive and GAA inh inactive.
CCNC(=S)Nc1ccc(N2CCCCC2)cc1 was read as GLA spleen mod inactive, aGlu spleen mod inactive, GAA glycogen mod inconclusive, N370S GC inactive, GLA inh pH 4.5 inactive and GAA inh inactive.
For CCOc1ccc(N(CC(=O)Nc2ccc(C)cc2)S(=O)(=O)c2c(C)[nH]c(=O)[nH]c2=O)cc1 the results were GLA spleen mod inactive, aGlu spleen mod inactive, GAA glycogen mod inactive, N370S GC 2.8µM and GLA inh pH 4.5 inactive.
`Cc1cc(C)cc(N(CC(=O)NC2CCCC2)S(=O)(=O)c2c(C)[nH]c(=O)[nH]c2=O)c1` gave GLA spleen mod inactive, aGlu spleen mod inactive, GAA glycogen mod inactive, N370S GC 3.5µM and GLA inh pH 4.5 inactive.
Cc1ccc2nc(C)c3c(c2c1)OC(C(C)(Cl)Br)C3 (stereo unspecified) was read as GLA spleen mod inactive, aGlu spleen mod inactive, GAA glycogen mod inactive, N370S GC inactive, GLA inh pH 4.5 inactive and GAA inh inactive[15.4 µM].
Screening Oc1ccc(/C=N/Nc2ccccc2)cc1 returned GLA spleen mod inactive, aGlu spleen mod inactive, GAA glycogen mod inconclusive, N370S GC inactive, GLA inh pH 4.5 inactive and GAA inh inactive.
Screening CCNc1ccc(C(=O)OCC(=O)NCCN2C(=O)CSC2=O)cc1[N+](=O)[O-] returned GLA spleen mod inactive, aGlu spleen mod inactive, GAA glycogen mod inactive, N370S GC inactive, GLA inh pH 4.5 inactive and GAA inh inactive.
